# Assay results from PubChem BioAssay (NCATS).
# Results filed as inconclusive are left out. A number with no mark means an inactive call. Active and inactive are the calls of the source. Calls follow the shape of the dose curve; as a rule, active = well fitted curve in the direction sought with a large enough effect; inconclusive = small, poorly fitted or top-dose-only effect, or another doubt; inactive = no such curve, though single readings can be large; an effect the other way counts as inactive or inconclusive.
# What was measured:
# [1] = BET inhibitor-based combinations targeting novel dependencies in MECOM-rearranged (r) AML: SET-2 cell line (AID 2202231); details: SET-2 AML cells viability, CellTiter-Glo luminescence, 48 h; viability: hits give low values, concentration not given here; also: nearly all actives have a fitted effect of over 35% in size;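 as to viability: plate controls were DMSO treated cells for no effect and wells without cells for full effect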
# In short: (§1)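 AML cell lines seeded at 500 cells/well, treated with 11-point dose curves for 48 h. Viability by CellTiter-Glo luminescence, normalised to DMSO and empty wells; activity expressed as AUC and per-cell-line Z-transformed AUC.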
# [2] = BET inhibitor-based combinations targeting novel dependencies in MECOM-rearranged (r) AML: OCI-AML3 cell line (AID 2202232); details: Potency: OCI-AML3 viability; also: nearly all actives have a fitted effect of over 35% in size
# In short: as §1
# [3] = BET inhibitor-based combinations targeting novel dependencies in MECOM-rearranged (r) AML: UCSD-AML1 cell line (AID 2202235); also: nearly all actives have a fitted effect of over 40% in size
# In short: (§2)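 Cells at 500/well were exposed for 48 hr to MIPE v5.0 drugs as 11-point dose curves. Viability was read by CellTiter-Glo luminescence and normalized to DMSO and empty-well controls. Activity was expressed as AUC and per-cell-line Z-AUC.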
# [4] = BET inhibitor-based combinations targeting novel dependencies in MECOM-rearranged (r) AML: AML-191 cell line (AID 2202236; also: nearly all actives have a fitted effect of over 35% in size)
# In short: as §1
# [5] = BET inhibitor-based combinations targeting novel dependencies in MECOM-rearranged (r) AML: AML-194 cell line (AID 2202237; also: nearly all actives have a fitted effect of over 40% in size)
# In short: as §1
# [6] = BET inhibitor-based combinations targeting novel dependencies in MECOM-rearranged (r) AML: MV-4-11 cell line (AID 2202233); also: nearly all actives have a fitted effect of over 45% in size
# In short: as §2
# [7] = BET inhibitor-based combinations targeting novel dependencies in MECOM-rearranged (r) AML: HNT-34 cell line (AID 2202234); also: nearly all actives have a fitted effect of over 35% in size
# In short: as §2
# Potency is read from the fitted curve at half-maximal effect.
compound,measurement,setting,value
c1ccc2c(Cc3c[nH]c4ccccc34)c[nH]c2c1,viability,[1],103%
same,Potency,[2],inactive
same,Potency,[3],inactive
same,Potency,[4],inactive
same,Potency,[5],inactive
C=C1[C@H](OC(=O)/C=C(\C)CC)C[C@@H](C(C)C)[C@@H]2[C@H]([C@@H](C)OC(C)=O)C(=O)C[C@@H]12,Potency,[1],16.6 µM (active)
same,Potency,[6],18.6 µM (active)
CONC(=O)c1ccccc1Nc1cc(Nc2cc(C)nn2C(C)C)ncc1Cl,viability,[1],86.2%
same,Potency,[6],14.8 µM (active)
O=C(/C=C\n1cnc(-c2cc(C(F)(F)F)cc(C(F)(F)F)c2)n1)NNc1ccccn1,Potency,[1],0.934 µM (active)
same,Potency,[2],0.833 µM (active)
same,Potency,[3],0.468 µM (active)
same,Potency,[4],0.525 µM (active)
same,Potency,[5],0.417 µM (active)
Cc1cc(C)cc(Oc2ccc(CNC(=O)[C@H](C)N)cc2C)c1,viability,[1],109%
same,Potency,[6],18.6 µM (active)
CC1c2cccc(O)c2C(O)=C2C(=O)C3(O)C(O)=C(C(N)=O)C(=O)C(N(C)C)C3C(O)C21 (stereo unspecified),Potency,[1],26.3 µM (active)
same,Potency,[2],26.3 µM (active)
same,Potency,[3],inactive
COc1cc2nccc(Oc3ccc(NC(=O)c4cn(C(C)C)c(=O)n(-c5ccc(F)cc5)c4=O)cc3F)c2cc1OC,viability,[1],113%
same,Potency,[2],inactive
same,Potency,[5],inactive
CNC(=O)[C@H](Cc1c[nH]c2ccccc12)NC(=O)[C@@H](CC(=O)NO)CC(C)C,viability,[1],112%
same,Potency,[2],inactive
same,Potency,[3],inactive
same,Potency,[5],inactive
Cc1cc(C)c(S(=O)(=O)N(CCc2cccc(Br)c2)Cc2ccc(-c3cccc(S(C)(=O)=O)c3)cc2)c(C)c1,viability,[1],117%
same,Potency,[2],inactive
same,Potency,[3],inactive
same,Potency,[4],inactive
same,Potency,[5],inactive
CC[C@H]1OC(=O)[C@H](C)C(=O)[C@H](C)[C@@H](O[C@H]2O[C@H](C)C[C@H](N(C)C)[C@H]2O)[C@](C)(OC)C[C@@H](C)C(=O)[C@H](C)[C@H]2N(CCCCn3cnc(-c4cccnc4)c3)C(=O)O[C@]12C,viability,[1],101%
same,Potency,[2],inactive
same,Potency,[3],inactive
same,Potency,[4],inactive
same,Potency,[5],inactive
CC(C)(c1ccc(OCC(O)CO)cc1)c1ccc(OCC(O)CCl)cc1 (stereo unspecified),viability,[1],60%
same,Potency,[2],inactive
same,Potency,[3],inactive
same,Potency,[4],inactive
same,Potency,[5],inactive
Nc1nc(N)c2nc(-c3cccc(Cl)c3)c(N)nc2n1,Potency,[1],0.372 µM (active)
same,Potency,[2],2.95 µM (active)
same,Potency,[4],5.25 µM (active)
NC(=O)c1cc(F)cc2c1C(=O)N(C1CCN(C3CCC(F)(F)CC3)CC1)C2,viability,[1],106%
same,Potency,[2],inactive
same,Potency,[3],inactive
same,Potency,[4],inactive
same,Potency,[5],inactive
N#Cc1ccnc(N2C(=O)CC[C@H]2C(=O)N(c2cncc(F)c2)C(C(=O)NC2CC(F)(F)C2)c2ccccc2Cl)c1 (stereo partly specified),viability,[1],91.5%
same,Potency,[2],inactive
same,Potency,[3],inactive
same,Potency,[4],inactive
same,Potency,[5],inactive
CC1(N)CCN(c2cccnc2NC(=O)c2nc(-c3ncccc3C(F)(F)F)cnc2N)CC1,viability,[1],101%
same,Potency,[6],7.42 µM (active)
same,Potency,[7],18.6 µM (active)
Nc1ncnc2nc(-c3ccc(N4CCOCC4)nc3)cc(-c3cccc(Br)c3)c12,viability,[1],91.6%
same,Potency,[6],8.33 µM (active)
c1ccc(-c2nn3c(c2-c2ccnc4cc(OCCN5CCOCC5)ccc24)CCC3)nc1,viability,[1],81.4%
same,Potency,[2],inactive
same,Potency,[3],20.9 µM (active)
same,Potency,[4],18.6 µM (active)
CN(C)Cc1cccc(N=C(c2ccccc2)c2c(O)[nH]c3cc(C(=O)N(C)C)ccc23)c1,Potency,[1],20.9 µM (active)
same,Potency,[6],6.61 µM (active)
same,Potency,[7],14.8 µM (active)
CCCCCCCCCCCC1=C(O)C(=O)C=C(O)C1=O,viability,[1],115%
same,Potency,[6],13.2 µM (active)
Nc1nccc2c1ncn2[C@@H]1C=C(CO)[C@@H](O)[C@H]1O,Potency,[1],0.525 µM (active)
same,Potency,[6],0.166 µM (active)
same,Potency,[7],0.833 µM (active)
C[C@@H](Nc1cc(F)cc(F)c1)c1cc(C(=O)N(C)C)cc2c(=O)cc(N3CCOCC3)oc12,viability,[1],109%
same,Potency,[2],5.9 µM (active)
same,Potency,[4],23.5 µM (active)
C=C1/C(=C\C=C2/CCC[C@]3(C)[C@@H]([C@H](C)CCCC(C)(C)O)CC[C@@H]23)C[C@@H](O)C[C@@H]1O,viability,[1],99.5%
same,Potency,[2],20.9 µM (active)
same,Potency,[5],23.5 µM (active)
CN(C)CC[C@H](CSc1ccccc1)Nc1ccc(S(=O)(=O)NC(=O)c2ccc(N3CCN(Cc4ccccc4-c4ccc(Cl)cc4)CC3)cc2)cc1[N+](=O)[O-],Potency,[1],10.5 µM (active)
same,Potency,[6],0.263 µM (active)
same,Potency,[7],1.86 µM (active)
same,Potency,[4],2.35 µM (active)
same,Potency,[5],1.86 µM (active)
CCOc1cc(/C=C2/C(=O)N(c3ccccc3)N=C2C)cc(Cl)c1OCC(=O)OC,viability,[1],103%
same,Potency,[6],20.9 µM (active)
same,Potency,[7],inactive
same,Potency,[3],inactive
same,Potency,[4],inactive
same,Potency,[5],inactive
CO[C@H]1O[C@@H]2O[C@@]3(C)CC[C@H]4[C@H](C)CC[C@@H]([C@H]1C)[C@@]24OO3,Potency,[1],20.9 µM (active)
same,Potency,[6],4.17 µM (active)
same,Potency,[3],inactive
C[C@H]1C[C@H]2[C@@H]3CCC4=CC(=O)C=C[C@]4(C)[C@H]3C(=O)C[C@]2(C)[C@@]1(O)C(=O)CO,viability,[1],116%
same,Potency,[6],inactive
same,Potency,[7],inactive
same,Potency,[3],inactive
same,Potency,[4],inactive
same,Potency,[5],inactive
CC(C)(C)c1nc2c3cc[nH]c(=O)c3c3cc(F)ccc3c2[nH]1,Potency,[1],1.18 µM (active)
same,Potency,[6],1.18 µM (active)
same,Potency,[3],0.235 µM (active)
same,Potency,[4],0.662 µM (active)
